# Laboratory results as given in PubChem BioAssay (NCI).
# Several values for one entry are separate records, joined by “and”; a condition that tells them apart may be missing. Equal values may be shown once. Compounds without any hit were thinned out: in the full panel of roughly 83,000, 20% have a hit.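 Cells were grown in 96-well plates and exposed to the test compound at a single concentration for 48 hours; results are reported as percent growth, with values below 10 considered active.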 A number with no mark means an inactive call. Activity calls are given as the source filed them.
# Test system: HOP-92 NSCLC
# Assay: NCI-60 one-dose screen, 48 h (100 = growth as untreated, 0 = no growth, -100 = all killed)
# Conditions: 10 µM unless noted
# Description: Growth inhibition of the HOP-92 human Non-Small Cell Lung tumor cell line is measured as a screen for anti-cancer activity. Cells are grown in 96 well plates and exposed to the test compound for 48 hours. Compounds are tested at a single concentration, which is 10^-5 M for most compounds. The reported endpoint is percent growth (GI% or GIPRCNT), where numbers from 0 - 100% represent growth inhibition, and numbers from -100% - 0 represent cell death. For example, a value of 40 represents 60% growth inhibition. A value of 0 means no net growth occurred over the course of the experiment. A value of -40 indicates 40% of cells at the beginning of the experiment died by the end of the experiment. A value of -100 means all cells are dead at the end of the experiment.
# NCI-60 Human Tumor Cell Lines Screen was performed using the standard one-dose NCI protocol, which is described in more detail at https://dtp.cancer.gov/discovery_development/nci-60/default.htm.
# Compounds with GIPRCNT values below 10 were considered active. Activity score was based on GIPRCNT using the following formula: […]
# Score is 0 for GIPRCNT values of 100 or above, 50 for GIPRCNT values of 0, and 100 for GIPRCNT values of -100.
row,SMILES,growth
1,CC(C)COC(=O)Cc1ccccc1,95.1%
2,CC[C@H](C)[C@H](NC(=O)[C@H]1CCCCN1C)C(=O)N(C)[C@H](CCc1nc(C(=O)N[C@@H](Cc2ccccc2)C[C@H](C)C(=O)O)cs1)C(C)C,30.3%
3,C[C@@H]1C/C=C\C(=O)O[C@H](/C=C/C#C/C=C/C(C)(C)[C@@H](O)c2cccc(O)c2Br)[C@@H](C)/C=C/[C@H](C)C[C@H](OC(N)=O)C1,9.34% (active)
4,O=C1CCCCC1CN1CCCCC1 (stereo not given),97.2%
5,C[C@]12CCc3nc(-c4ccc(O)c(O)c4)sc3C1=CC[C@@H]1[C@@H]2CC[C@]2(C)C(=O)CC[C@@H]12,56.3%
6,CCOC(=O)C1C(C=C(C)C)C1(C)C (stereo not given),84.6%
7,O=P(O)(Nc1ccccc1)Nc1ccccc1,89.1%
8,OCCNC1CCCCC1,108%
9,O=C(NC1=NCC[Se]1)c1ccccc1O,63.5%
10,CC[C@H](C)[C@H](NC(=O)[C@H]1CCCCN1C)C(=O)N(C)[C@H](C[C@@H](OC(C)=O)c1cccc(C(=O)N[C@@H](Cc2ccccc2)C[C@H](C)C(=O)OC)n1)C(C)C,-0.87% (active)
11,CSc1cc(/C=C(\C)[C@@H]2C[C@@H]3O[C@]3(C)CCC[C@H](C)[C@H](O)[C@@H](C)C(=O)C(C)(C)[C@@H](O)CC(=O)O2)n(CCNC(=O)OC(C)(C)C)n1,70.3%
12,CCCCCCCCCCCCCCCC[N+](C)(C)C,-45.3% (active) and -18.4% (active)
13,CC1(C)N=C(N)N=C(N)N1c1ccc(CCC(=O)Nc2ccc(S(=O)(=O)F)cc2)cc1,70.8%
14,Oc1cc(Cl)ccc1Oc1ccc(Cl)cc1Cl,-11.4% (active)
15,CC(=O)Nc1nc2c(s1)C1=CC[C@H]3[C@@H]4CC[C@H](OC(C)=O)[C@@]4(C)CC[C@@H]3[C@@]1(C)CC2,87.2%
16,O=C/C=C/c1ccco1,94.3%
17,C=CC[PH+](c1ccccc1)c1ccccc1.C=CC[PH+](c1ccccc1)c1ccccc1.[Pt+2].[S-]c1nc2ccccc2[nH]1.[S-]c1nc2ccccc2[nH]1,-44.3% (active)
18,S=P(SP(=S)(c1ccccc1)c1ccccc1)(c1ccccc1)c1ccccc1,86.7%
19,CN(C)c1ccc(C=C2C(=O)NC(=O)NC2=O)cc1,86.8%
20,O=S(=O)(F)c1cccc(Cl)c1C[P+](c1ccccc1)(c1ccccc1)c1ccccc1,91.3%

row,SMILES,growth
1,O=C1C=C(N2CC2)c2ccccc2C1=O,119%
2,COc1cc2c(cc1OC)-c1c3c(cc4c1[C@@H](C2)N(C)CC4)OCO3,6.02% (active)
3,O=C1NC(=O)C(=C/C=C/c2ccccc2)C(=O)N1,92.8%
4,O=[N+]([O-])c1cc(Cl)c(Cl)cc1Cl,110%
5,CC1(C)C=Cc2c(ccc3c2[N+]([O-])=C2C3=C[C@@]34NC(=O)[C@]5(CCCN5C3=O)C[C@@H]4C2(C)C)O1,73.4%
6,Cc1cc(Br)c([N+](=O)[O-])cc1[N+](=O)[O-],134%
7,C[N+]1(C)CCCC1c1cccnc1 (stereo not given),88.9%
8,C=C1C(=O)OC2CC3(C)OC3C3OC3C3=CC(OC3=O)C12 (stereo not given),9.95% (active)
9,C[Se]/C=C1/C(=O)N(c2c(Cl)cccc2Cl)c2ccccc21,15.7%
10,COc1ccc(CN)cc1OC,108%
11,C[C@@]12CCCc3coc(c31)C(=O)c1cc3c(cc12)C(=O)C1=C(NCCS1(=O)=O)C3=O,-30.6% (active)
12,CC(=O)C(N)Cc1ccccc1 (stereo not given),86.3%
13,NC(=O)Oc1cc(OC(N)=O)cc(N(CCCl)CCCl)c1,75.9%
14,CC[C@H](C)[C@H](NC(=O)[C@H]1CCCCN1C)C(=O)N(C)[C@H](C[C@@H](OC(C)=O)c1nc(C(=O)NC23C4C5C2C2C3C4C52C(=O)OC)cs1)C(C)C (stereo not given in full),-1.14% (active)
15,N[C@@H](CCC(=O)CCl)C(=O)O,84.6% [20 µM]
16,C[C@]12CCC(=O)C[C@@H]1CC[C@@H]1[C@@H]2CC[C@]2(C)[C@@H](OC(=O)N(CCCl)N=O)CC[C@@H]12,-8.11% (active)
17,C/C(=C\c1ccn(-c2ccc(N)cc2F)n1)[C@@H]1C[C@@H]2O[C@]2(C)CCC[C@H](C)[C@H](O)[C@@H](C)C(=O)C(C)(C)[C@@H](O)CC(=O)O1,49%
18,CCCC1CCCCC12C(=O)NC(=O)NC2=O (stereo not given),103%
19,C[C@]12CCC3[C@@H](C[C@@H]4SC(Nc5ccccc5)=N[C@@]45CC(=O)CC[C@]35C)[C@@H]1CCC2=O (stereo not given in full),-18.2% (active)
20,COC(=O)[C@@H](C)C[C@H](Cc1ccccc1)NC(=O)c1cccc([C@@H](C[C@H](C(C)C)N(C)C(=O)[C@@H](NC(=O)[C@H]2CCCCN2C)C2CC2)OC(C)=O)n1,5.28% (active)
